Results taken from PubChem BioAssay AID1159577 (Broad Institute, 2015).
Hit rate of the full screen: of about 1,300 compounds, about 240 (18%) were called active. Not shown: some 8% with an inconclusive outcome. The rule behind the calls is not given here. Only a sample is shown. Entries with a potency or affinity are not part of this list.

Assay: toxicity to human hepatoma HepG2 cells – cell-based, cherry-picked samples, cytotoxicity control, dose response (AID 1159577)
Conditions: HepG2 cytotoxicity counterscreen, plate reader; series mostly up to 19.5 µM

| SMILES | outcome |
| --- | --- |
| O=C(Nc1ccc(F)cc1)N1C[C@H]2[C@@H](c3ccccc31)[C@@H](CO)N2Cc1cocn1 | inactive |
| COc1ccc(NC(=O)N2CC3(C2)CN(C(=O)C2CCC2)[C@H](CO)c2c3c3ccc(OC)cc3n2C)cc1 | inactive |
| C/C=C/c1ccccc1[C@H]1[C@@H](C#N)N(C(=O)NC2CCCC2)[C@H]1CO | inactive |
| COc1ccc(-c2ccc3c(c2)[C@H]2[C@H](CCN2C(=O)C2CCCC2)[C@H](CO)N3C)cc1 | inactive |
| COc1ccc(-c2ccc3c(c2)[C@H]2[C@H](CCN2C(=O)NC2CCCC2)[C@H](CO)N3C)cc1 | inactive |
| O=C(c1ccc(F)cc1)N1CC(=O)N2[C@H](C1)[C@@H](c1ccc(-c3cccnc3)cc1)[C@@H]2CO | inactive |
| CCCNC(=O)Nc1ccc2c(c1)C(=O)N(C)C[C@H](OC)[C@@H](C)CN(C(=O)C1CCOCC1)[C@H](C)CO2 | inactive |
| CO[C@@H]1CN(C)C(=O)c2ccc(NC(=O)Nc3ccccc3F)cc2OC[C@@H](C)N(Cc2ccccc2F)C[C@H]1C | inactive |
| O=C1CN(S(=O)(=O)c2ccccc2)C[C@H]2[C@H](c3ccc(C#CCc4ccccc4)cc3)[C@@H](CO)N12 | inactive |
| Cc1ccccc1S(=O)(=O)N1CC(=O)N2[C@H](CO)[C@H](c3ccc(C#CCC4CCCC4)cc3)[C@H]2C1 | inactive |
| O=C1CN(S(=O)(=O)c2ccccc2)C[C@@H]2[C@H](c3ccc(C#CCc4ccccc4)cc3)[C@@H](CO)N12 | inactive |
| Cc1ccccc1S(=O)(=O)N1CC(=O)N2[C@H](CO)[C@H](c3ccc(C#CC4CC4)cc3)[C@@H]2C1 | inactive |
| C[C@@H]1CN([C@@H](C)CO)C(=O)c2cccc(NC(=O)c3nc4ccccc4s3)c2O[C@H]1CN(C)C(=O)Nc1ccc2c(c1)OCO2 | inactive |
| CCNC(=O)c1cc2c(c(-c3cccc(-c4cc5ccccc5o4)c3)n1)[C@@H](CCO)N(C(=O)NC(C)C)C2 | inactive |
| CC(C)(C)[S@](=O)N1Cc2cc(C(=O)NCCN3CCCCC3)nc(-c3cccc(-c4ccc(C#N)cc4)c3)c2[C@@H]1CCO | inactive |
| COc1ccccc1S(=O)(=O)N(C)C[C@@H]1Oc2cc(/C=C/c3ccccc3)ccc2S(=O)(=O)N([C@H](C)CO)C[C@H]1C | inactive |
| O=C(c1ccccc1F)N1CC(=O)N2[C@H](CO)[C@H](c3ccc(-c4cccnc4)cc3)[C@H]2C1 | inactive |
| C[C@@H]1CN([C@@H](C)CO)C(=O)c2cccc(NC(=O)c3nc4ccccc4s3)c2O[C@H]1CN(C)C(=O)Nc1ccc(C(F)(F)F)cc1 | inactive |
| CCCNC(=O)N1[C@H](C#N)[C@H](c2ccc(-c3cccnc3)cc2)[C@H]1CO | inactive |
| COc1ccc2c3c([nH]c2c1)[C@@H](CO)N(Cc1ccccc1)CC31CCN(C(=O)c2cccnc2)CC1 | inactive |
| CS(=O)(=O)N1[C@H](C#N)[C@H](c2ccccc2-c2ccccc2)[C@H]1CO | inactive |
| Cc1ccc(S(=O)(=O)N(C)C[C@H]2Oc3ccc(NC(=O)c4ccncc4)cc3C(=O)N([C@@H](C)CO)C[C@@H]2C)cc1 | inactive |
| CO[C@H]1CN(C)C(=O)c2cc(NC(C)=O)ccc2OC[C@H](C)N(Cc2ccncc2)C[C@@H]1C | inactive |
| N#Cc1ccc(-c2ccc(C3[C@@H]4CN(C(=O)C5CC5)C[C@H]3N4)cc2)cc1 (stereo not given in full) | inactive |

| SMILES | outcome |
| --- | --- |
| C[C@H]1CN([C@@H](C)CO)C(=O)c2ccccc2-c2ccccc2CO[C@@H]1CN(C)C(=O)Nc1ccc(-c2ccccc2)cc1 | inactive |
| COc1ccc2c3c([nH]c2c1)[C@@H](CO)N(Cc1ccccc1F)CC31CCN(C(=O)C2CCOCC2)CC1 | inactive |
| Cc1ccc(S(=O)(=O)N(C)C[C@@H]2OCc3ccccc3-c3c(n(C)c4ccccc34)C(=O)N([C@H](C)CO)C[C@@H]2C)cc1 | inactive |
| Cc1ccccc1S(=O)(=O)N(C)C[C@@H]1OCc2ccccc2-c2c(n(C)c3ccccc23)C(=O)N([C@@H](C)CO)C[C@@H]1C | inactive |
| COCC(=O)N1CC2(C1)CN(Cc1ccccc1F)[C@H](CO)c1[nH]c3cc(OC)ccc3c12 | inactive |
| CN(C)CC(=O)Nc1ccc2c(c1)[C@@H]1C[C@H](CC(=O)N3CCOCC3)O[C@@H](CO)[C@@H]1O2 | inactive |
| N#Cc1ccc(-c2ccc([C@@H]3[C@@H]4CN(S(=O)(=O)Cc5ccccc5)C[C@H]3N4)cc2)cc1 | inactive |
| N#Cc1ccc(-c2ccc([C@@H]3[C@@H]4CN(Cc5cocn5)C[C@H]3N4)cc2)cc1 | inactive |
| N#Cc1ccc(-c2ccc([C@@H]3[C@@H](CO)N4C(=O)CN(C(=O)C5CCC5)C[C@@H]34)cc2)cc1 | inactive |
| CCCC#Cc1ccc2c(c1)O[C@H](CN(C)C(=O)c1ccccc1F)[C@@H](C)CN([C@H](C)CO)S2(=O)=O | inactive |
| C/C=C/c1ccc2c(c1)[C@@H]1[C@@H](CCN1S(=O)(=O)c1ccccc1C)[C@H](CO)N2 | inactive |
| COc1cccc(CNC(=O)c2cc3c(c(-c4cccc(-c5ccncc5)c4)n2)[C@@H](CCO)N([S@](=O)C(C)(C)C)C3)c1 | inactive |
| C[C@H]1CN([C@@H](C)CO)S(=O)(=O)c2ccc(C#Cc3ccccc3F)cc2O[C@H]1CN(C)C(=O)c1ccc2c(c1)OCO2 | inactive |
| CCCNC(=O)c1cc2c(c(-c3cccc(-c4cc5ccccc5o4)c3)n1)[C@H](CCO)N(C(=O)NC(C)C)C2 | inactive |
| O=C(c1ccccc1F)N1CC(=O)N2[C@H](C1)[C@@H](c1ccc(-c3ccc(F)cc3)cc1)[C@@H]2CO | inactive |
| C/C=C/c1ccc([C@H]2[C@@H](CO)N(CC3CCCC3)C23CN(C(=O)CC2CC2)C3)cc1 | inactive |
| COc1ccccc1-c1ccc([C@@H]2[C@@H](C#N)N[C@@H]2CO)cc1 | inactive |
| Cc1ccccc1S(=O)(=O)N1C[C@@H]2N[C@H](C1)C2c1ccc(-c2ccc(C#N)cc2)cc1 (stereo not given in full) | inactive |
| COc1ccccc1CN1C[C@@H]2N[C@H](C1)C2c1ccc(-c2ccncc2)cc1 (stereo not given in full) | inactive |
| COc1cccc(CN2[C@@H]3CNC[C@H]2[C@H]3c2ccc(-c3ccccc3OC)cc2)c1 | inactive |
| CCCC(=O)N1CCC2(CC1)CN(Cc1cccnc1)[C@@H](CO)c1[nH]c3cc(OC)ccc3c12 | inactive |
| CCC(=O)N1CC2(C1)CN(S(=O)(=O)c1ccccc1)[C@@H](CO)c1[nH]c3cc(OC)ccc3c12 | inactive |
| CS(=O)(=O)N1[C@H](C#N)[C@H](c2ccccc2-c2ccc(F)cc2)[C@H]1CO | inactive |
| COc1ccc(S(=O)(=O)Nc2ccc3c(c2)CC(=O)N([C@H](C)CO)C[C@H](C)[C@H](CN(C)S(=O)(=O)c2ccc(C)cc2)O3)cc1 | inactive |

| SMILES | outcome |
| --- | --- |
| N#C[C@@H]1[C@H](c2ccccc2C2=CCCCC2)[C@@H](CO)N1C(=O)c1cccc(F)c1 | inactive |
| COc1cccc(-c2ccc(C3[C@@H]4CN(C(=O)C5CC5)C[C@H]3N4)cc2)c1 (stereo not given in full) | inactive |
| O=C(Nc1ccc(C(F)(F)F)cc1)N1C[C@@H]2N[C@H](C1)C2c1ccc(-c2cccnc2)cc1 (stereo not given in full) | inactive |
| COc1ccc(-c2ccc(C3[C@H]4CNC[C@@H]3N4C(=O)Nc3ccc(C(F)(F)F)cc3)cc2)cc1 (stereo not given in full) | inactive |
| O=C(c1cnccn1)N1CC(=O)N2[C@@H](CO)[C@@H](c3ccc(C#CCc4ccccc4)cc3)[C@@H]2C1 | inactive |
| CCC(=O)N1CC2(C1)CN(Cc1cc(F)ccc1F)[C@H](CO)c1[nH]c3cc(OC)ccc3c12 | inactive |
| CC(C)(C)[S@@](=O)N1Cc2cc(C(=O)N3CCc4ccccc4C3)nc(-c3cccc(-c4ccncc4)c3)c2[C@H]1CCO | inactive |
| C[C@H]1CN([C@@H](C)CO)C(=O)CCCn2nncc2CO[C@H]1CN(C)C(=O)Nc1ccc(N2CCCCC2)cc1 | inactive |
| C[C@@H]1CN([C@H](C)CO)C(=O)c2cc(/C=C/c3ccccc3)cnc2O[C@H]1CN(C)C(=O)NC1CCCCC1 | inactive |
| CN(C)CC#Cc1ccc([C@@H]2[C@H](CO)N3C(=O)CN(C(=O)Cc4cccnc4)C[C@@H]23)cc1 | inactive |
| COCC(=O)Nc1ccc2c(c1)C(=O)N(C)C[C@H](OC)[C@H](C)CN(Cc1cccc(F)c1)[C@@H](C)CO2 | inactive |
| C[C@@H]1CN([C@H](C)CO)C(=O)c2cccc(NC(=O)c3nc4ccccc4s3)c2O[C@H]1CN(C)C(=O)Nc1ccc(C(F)(F)F)cc1 | inactive |
| CCCNC(=O)N1CCC2(CC1)CN(Cc1ccc(F)cc1)[C@@H](CO)c1[nH]c3cc(OC)ccc3c12 | inactive |
| CO[C@@H]1CN(C)C(=O)c2ccc(NC(=O)c3nc4ccccc4s3)cc2OC[C@@H](C)N(Cc2ccccc2)C[C@H]1C | inactive |
| COc1ccc(-c2ccc(C3[C@H]4CNC[C@@H]3N4S(=O)(=O)c3cccc(OC)c3)cc2)cc1 (stereo not given in full) | inactive |
| COc1cc(CN2[C@@H]3CNC[C@H]2C3c2ccc(-c3ccccc3)cc2)cc(OC)c1 (stereo not given in full) | inactive |
| CCC(=O)N1CC2(C1)CN(Cc1cccc(Cl)c1)[C@H](CO)c1[nH]c3cc(OC)ccc3c12 | inactive |
| C[C@@H]1CN([C@H](C)CO)C(=O)c2cccc(NS(=O)(=O)c3cccs3)c2O[C@H]1CN(C)Cc1ccc(C(F)(F)F)cc1 | inactive |
| COc1ccc(C#Cc2ccc3c(c2)O[C@H](CN(C)C(=O)Nc2cccc(OC)c2)[C@H](C)CN([C@@H](C)CO)S3(=O)=O)cc1 | inactive |
| CC(C)(C)[S@](=O)N1Cc2cc(C(=O)NC3CCC3)nc(-c3cccc(Br)c3)c2[C@@H]1CCO | inactive |
| COc1ccc(S(=O)(=O)N(C)C[C@@H]2OCc3ccccc3-c3c(n(C)c4ccccc34)C(=O)N([C@@H](C)CO)C[C@@H]2C)cc1 | inactive |
| COc1ccc2c3c(n(C)c2c1)[C@H](CO)N(C(=O)c1cccc(F)c1)CC31CN(C(=O)c2cccc(F)c2)C1 | inactive |
